Laboratory results published in publication PMC10726135, “HNF4α isoforms regulate the circadian balance between carbohydrate and lipid metabolism in the liver”.
In all, about 18,000 sequences were measured (“log2 normalized intensity”: median about 0.36, highest 2% from about 7.3 on). This excerpt belongs to a sample that is enriched for the highest values.

Target: T1, HNF4alpha8 (COS-7 nuclear extract) (Homo sapiens, UniProt P41235-5 1-452)
T1 sequence: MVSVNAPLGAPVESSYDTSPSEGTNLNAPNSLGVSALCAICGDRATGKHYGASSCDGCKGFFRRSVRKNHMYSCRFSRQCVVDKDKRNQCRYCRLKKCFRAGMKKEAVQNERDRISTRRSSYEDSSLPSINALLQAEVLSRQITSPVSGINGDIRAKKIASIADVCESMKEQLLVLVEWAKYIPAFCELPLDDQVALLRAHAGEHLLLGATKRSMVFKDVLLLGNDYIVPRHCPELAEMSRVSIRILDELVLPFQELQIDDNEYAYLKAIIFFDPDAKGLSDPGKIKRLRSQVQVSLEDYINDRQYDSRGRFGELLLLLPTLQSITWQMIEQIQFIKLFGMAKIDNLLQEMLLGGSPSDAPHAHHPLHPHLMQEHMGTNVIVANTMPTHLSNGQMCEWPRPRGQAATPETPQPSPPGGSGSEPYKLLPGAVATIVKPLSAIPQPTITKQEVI
Assay: protein-binding microarray; COS-7 nuclear extract on double-stranded Agilent 4x180k PBM; binding buffer, salt, pH and temperature not given in the material; high values mean tight binding
Conditions: chain copies: 2; label: 3' end of strand 1 on the slide; dsDNA, one strand shown
Procedure, shortened: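 Nuclear extracts from COS-7 cells expressing a transiently transfected human HNF4α isoform were put on a custom Agilent SurePrint G3 4x180k array carrying ~44,000 double-stranded ~60-nt test sequences in quadruplicate. Imaging used an Agilent G2565CA scanner at 2-µm resolution. Binding signal is the background-corrected, normalized gProcessedSignal from Agilent software.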

Sequence | binding signal [log2 normalized intensity]
GCCACATCCCCCACACCGAGATAGTAGAGAGCCTAGGGAGATTAGAGTATCGGTCGA | 3.27
GTGCAAAGGCCTTAAAGTGTAAATATTTGAGCCTAGGGAGATTAGAGTATCGGTCGA | 0.546
GTGGACTTTGCCTGCCCATCCCGTGGACTCGCCTAGGGAGATTAGAGTATCGGTCGA | 4.49
GGAGAGGATGGGGACAAAGGTCAAGAAAGCGCCTAGGGAGATTAGAGTATCGGTCGA | 6.33
CCATCAGTGGACTTTGACCTTGTTTTCAATGCCTAGGGAGATTAGAGTATCGGTCGA | 9.54
TGTCTCCAGAAATCAACCTTTGATCGTTTGGCCTAGGGAGATTAGAGTATCGGTCGA | 6.77
CTCTTTTACTGTACTTCTTTAGGACTGCTCGCCTAGGGAGATTAGAGTATCGGTCGA | 1.37
CTGCTGCCCAAAGGTCACCTCTTCAGATAGGCCTAGGGAGATTAGAGTATCGGTCGA | 3.89
CCTCCAGCTACTCACTCTTCCCAAATAGGTGCCTAGGGAGATTAGAGTATCGGTCGA | -0.273
GAGTTTAAATGACCTCTGCCCTTCCACCCAGCCTAGGGAGATTAGAGTATCGGTCGA | 5.16
GGGCAAATCTGAGGTCAAAGCTGTCAGAGAGCCTAGGGAGATTAGAGTATCGGTCGA | -0.316
TTCACCTTTCGCCCTTTGTCCTATGACTCTGCCTAGGGAGATTAGAGTATCGGTCGA | 5.44
CCACAACCTACCCTTTGCCCTGGACATATTGCCTAGGGAGATTAGAGTATCGGTCGA | 3.27
TCTTTACACCATTGCAAGGATTCCAAATTTGCCTAGGGAGATTAGAGTATCGGTCGA | 0.0367
AGCTTGCTCTCACCAGCTTCTTCTCTTTGAGCCTAGGGAGATTAGAGTATCGGTCGA | -0.143
TCTTGACCAGGCAAGCTTGACCTTTGATCCGCCTAGGGAGATTAGAGTATCGGTCGA | 10
ACCCTCTCTGGATGCAGGTCGCCGGGAAAAGCCTAGGGAGATTAGAGTATCGGTCGA | 0.74
GGATCGGAACCCCACCCCCACGCCCCCCAGGCCTAGGGAGATTAGAGTATCGGTCGA | 7.03
TTGACCTTCGAACCCTTGCCATTTACATCAGCCTAGGGAGATTAGAGTATCGGTCGA | 6.21
ATCTCAGCTCACTGTAACCTTTGCCCCCCTGCCTAGGGAGATTAGAGTATCGGTCGA | 9.22
GGGTCATGCTGGTCTCCTTGCCCCACCCCCGCCTAGGGAGATTAGAGTATCGGTCGA | 5.73
CCTTCCCTTTCATGTTGAACGTCTTCAGAAGCCTAGGGAGATTAGAGTATCGGTCGA | 1.35
CTGAACTTTAAACTGGTGTGTCTTGCCTTTGCCTAGGGAGATTAGAGTATCGGTCGA | 2.42

Sequence | binding signal [log2 normalized intensity]
ATGCTATCTCCCAGTTCTTTTGACCTTTGCGCCTAGGGAGATTAGAGTATCGGTCGA | 8.5
GAGTTATCTTCCTCCCCCCTTGGCTACATGGCCTAGGGAGATTAGAGTATCGGTCGA | 4.15
GGCTCCCTGGGGTTAAAATGTTTACTGAAGGCCTAGGGAGATTAGAGTATCGGTCGA | 0.937
AAATCATGGATCTGTGCTCAGATCCTGCTCGCCTAGGGAGATTAGAGTATCGGTCGA | -0.984
TTATCTTGATGGTTAAAGTCCAATCTTCTGGCCTAGGGAGATTAGAGTATCGGTCGA | 4.82
GCTCTAGACATCGACCTTTGTGGGCTTCAGGCCTAGGGAGATTAGAGTATCGGTCGA | 3.19
TTCTGATCTTTGACCTCTCCAGGGTCCTTGGCCTAGGGAGATTAGAGTATCGGTCGA | 5.35
TCTGACCAGGCTGATTTAGCTATTTGACCTGCCTAGGGAGATTAGAGTATCGGTCGA | 4.7
TCCATCATTTTTCTCTCTTGGACTCTTGGAGCCTAGGGAGATTAGAGTATCGGTCGA | 4.92
GGCAGTCGTGATAGTGACCACCTGGTGGACGCCTAGGGAGATTAGAGTATCGGTCGA | 1.42
CAATCCTGGAGAAGGAGCACCAATGACCTTGCCTAGGGAGATTAGAGTATCGGTCGA | 4.02
TAAGATACGAAGGGTTTAAAGGGCAGAAGAGCCTAGGGAGATTAGAGTATCGGTCGA | 2.39
ACCTTTGACCTGGTACTATGACCTTTCACCGCCTAGGGAGATTAGAGTATCGGTCGA | 7.83
CTCTAACCACTTTGAAATAGTGACCTCTGCGCCTAGGGAGATTAGAGTATCGGTCGA | 5.01
CCCCCGGCTCTACGCAAGTGGTACCTCCCGGCCTAGGGAGATTAGAGTATCGGTCGA | 2.76
AGTTTGGTTTAAAGTTCAAGTCATAACTGGGCCTAGGGAGATTAGAGTATCGGTCGA | 2.53
CAGCTGTCGTGTGAATAGCACTGACCAGCTGCCTAGGGAGATTAGAGTATCGGTCGA | 0.27
TTGTGAGTCCAAAGGTCAGCCGGGGAAGGTGCCTAGGGAGATTAGAGTATCGGTCGA | 7.55
CCTCTGTCTCTCAGGCACAGCTCGACCTTTGCCTAGGGAGATTAGAGTATCGGTCGA | 6.7
GGCCGTGAAGCCGTCCTGTCCTGGACTTTCGCCTAGGGAGATTAGAGTATCGGTCGA | 4.47
GTCATAATTTGATCCAGTGTGCAAATGTGTGCCTAGGGAGATTAGAGTATCGGTCGA | 2.05
TTTTAAGGTCTGGCATTCTTTTTGACCTTTGCCTAGGGAGATTAGAGTATCGGTCGA | 8.23
TTGGACTTTGACCTCCAAAATTATAAGTCAGCCTAGGGAGATTAGAGTATCGGTCGA | 8.58
